Our source for the outcome and AC50 values is PubChem BioAssay (EPA / NIEHS).

“And” between values parts separate entries of the source, which are not always exact repeats. Equal entries are not always repeated. More than one record can exist for a structure, and the calls need not agree. The source made the active and inactive calls. How the source made its calls: active means hit-call score of the fitted dose curve at least 0.9, where 1 is the maximum; inactive means score below 0.9.

Read-out in experiment [1]: Interleukin-8 (IL8), CXCL8 (gene 3576)
Put plainly: BSK_MyoF_IL8: BioMAP Diversity Plus: MyoF Assay for Interleukin-8 (IL8) Biomarker Activity (AID 2284261). Particulars: primary human lung fibroblasts. The essentials:
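IL-8 quantified by ELISA after 24 h compound exposure of primary human lung fibroblasts. SRB staining of parallel cultures flagged cytotoxicity; DMSO served as baseline.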

Read-out in the next experiment: Decorin, DCN (gene 1634)
Put plainly: BSK_MyoF_Decorin: BioMAP Diversity Plus: MyoF Assay for Decorin Biomarker Activity (AID 2284265). Particulars: primary human lung fibroblasts. An outline of the steps:
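Decorin protein was quantified by ELISA 24 h after chemical addition to primary human lung fibroblasts and analysed as increase over DMSO. Cytotoxicity was tracked in parallel cultures by SRB total-protein staining read at 560 nm.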

A short description of experiment [2]: BSK_MyoF_SRB: Viability Assessment in the BioMAP Diversity Plus: MyoF Assay (AID 2284267).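 Further: total protein by SRB absorbance in parallel cultures as cytotoxicity measure.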 Particulars: primary human lung fibroblasts. An outline of the steps:
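Read-out is SRB absorbance at 560 nm, reflecting total protein in parallel lung fibroblast cultures harvested 24 h after compound addition. Cells were TCA-fixed (10%) and stained with 0.1% SRB; activity is referenced to DMSO.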

Read-out in experiment [3]: Matrix Metallopeptidase 1 (MMP1), MMP1 (gene 4312)
Put plainly: BSK_MyoF_MMP1: BioMAP Diversity Plus: MyoF Assay for Matrix Metallopeptidase 1 (MMP1) Biomarker Activity (AID 2284268). Particulars: primary human lung fibroblasts. The essentials: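 Human lung fibroblasts (MyoF system) exposed to chemical for 24 h in 96-well format; MMP1 biomarker quantified by ELISA, with activity fitted in the positive direction relative to DMSO baseline.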

Read-out in experiment [4]: TIMP metallopeptidase inhibitor 1 (TIMP1), TIMP1 (gene 7076)
Put plainly: BSK_MyoF_TIMP1: BioMAP Diversity Plus: MyoF Assay for TIMP metallopeptidase inhibitor 1 (TIMP1) Biomarker Activity (AID 2284269). Particulars: primary human lung fibroblasts. An outline of the steps: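 TIMP-1 levels were determined by ELISA in human lung fibroblasts treated for 24 h. DMSO served as negative control and baseline for upward curve fitting.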

Read-out in experiment [5]: Intercellular Adhesion Molecule 1 (ICAM1), ICAM1 (gene 3383)
Put plainly: BSK_BF4T_ICAM1: BioMAP Diversity Plus: BF4T Assay for Intercellular Adhesion Molecule 1 (ICAM1) Biomarker Activity (AID 2284260). Particulars: primary human bronchial epithelial cells with fibroblasts. An outline of the steps:
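Co-culture of human bronchial epithelial cells and dermal fibroblasts exposed 24 h to chemical; cell-surface ICAM-1 quantified by ELISA. Parallel SRB total-protein staining assessed cytotoxicity; activity fitted relative to DMSO.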

Read-out in experiment [6]: Matrix Metallopeptidase 3 (MMP3), MMP3 (gene 4314)
Put plainly: BSK_BF4T_MMP3: BioMAP Diversity Plus: BF4T Assay for Matrix Metallopeptidase 3 (MMP3) Biomarker Activity (AID 2284271). Particulars: primary human bronchial epithelial cells with fibroblasts. An outline of the steps:
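Co-culture of human bronchial epithelial cells and dermal fibroblasts dosed 24 h; MMP-3 measured by ELISA, positive-direction fit versus DMSO. Cytotoxicity tracked by SRB total-protein staining (560 nm) in parallel cultures.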

Read-out in experiment [7]: Tissue plasminogen activator (tPA), PLAT (gene 5327)
Put plainly: BSK_BF4T_tPA: BioMAP Diversity Plus: BF4T Assay for Tissue plasminogen activator (tPA) Biomarker Activity (AID 2284272). Particulars: primary human bronchial epithelial cells with fibroblasts. An outline of the steps: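 tPA level quantified by ELISA at 24 h post-treatment in bronchial epithelial/dermal fibroblast co-cultures, gain of signal scored against DMSO baseline. Parallel cultures stained with 0.1% SRB (560 nm) to flag overt cytotoxicity.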

Read-out in experiment [8]: Plasminogen Activator Inhibitor-1 (PAI1), SERPINE1 (gene 5054)
Put plainly: BSK_BF4T_PAI1: BioMAP Diversity Plus: BF4T Assay for Plasminogen Activator Inhibitor-1 (PAI1) Biomarker Activity (AID 2284273). Particulars: primary human bronchial epithelial cells with fibroblasts. An outline of the steps: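 Co-culture of human bronchial epithelial cells and dermal fibroblasts exposed to compound for 24 h. PAI-1 measured by ELISA; activity fitted in positive direction versus DMSO. Parallel SRB staining assessed overt cytotoxicity.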

Experiment [9] in a line: BSK_BF4T_SRB: Viability Assessment in the BioMAP Diversity Plus: BF4T Assay (AID 2284274). Particulars: primary human bronchial epithelial cells with fibroblasts. An outline of the steps: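 Co-culture of human bronchial epithelial cells and dermal fibroblasts (BioMAP BF4T) exposed 24 h. Total protein by sulforhodamine B staining (0.1% SRB after 10% TCA fixation, 560 nm) in parallel cultures; fitted vs DMSO.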

Turning to `CCCCC(CC)COC(=O)c1c(Br)c(Br)c(Br)c(Br)c1C(=O)OCC(CC)CCCC` (stereo unspecified), the outcome in experiment [1] was “inactive”; in the experiment with Decorin, DCN (gene 1634), “inactive”; in experiment [2] it was “inactive”; in [3], “inactive”; in experiment [4], “inactive”.

For the compound `FC(F)(F)C(F)(C(F)(F)F)C(F)(F)C(F)(F)CC1CO1` (stereo unspecified), the outcome in experiment [5] was “inactive”; in experiment [1], “inactive”; with Decorin, DCN (gene 1634), “inactive”; in experiment [2], “inactive”; in experiment [3], “inactive”; in experiment [4], “inactive”. Also, the result in experiment [6], in experiment [7], in experiment [8] and in experiment [9] was inactive.

The AC50 is the concentration at which the activity in the assay is half-maximal. With `Cc1c([N+](=O)[O-])cc2c(c1[N+](=O)[O-])C(C)(C)CC2(C)C`, the outcome in [1] was “inactive”; with Decorin, DCN (gene 1634), “inactive”; in [2] it was “inactive”; in [4] it was “inactive”. Moreover, in experiment [3], the AC50 was 4.01 µM (active).

As to `c1ccc2c(c1)sc1ccccc12`, the outcome in experiment [1] is “inactive”; with Decorin, DCN (gene 1634), “inactive”; in experiment [2], “inactive”; in [3] it was “inactive”; in experiment [4], “inactive”.

For `O=P(OCC(Br)CBr)(OCC(Br)CBr)OCC(Br)CBr` (stereo unspecified), the outcome is “inactive” in [1]; “inactive” with Decorin, DCN (gene 1634); “inactive” in experiment [2]; “inactive” in experiment [4]. Also, the AC50 in [3] was 25.9 µM (active).

Consider `O=C(O)C=CC(F)(C(F)(F)F)C(F)(F)F`, for which the outcome in experiment [5] was “inactive”; in experiment [1] it was “inactive”; with Decorin, DCN (gene 1634), “inactive”; in [2], “inactive”; in experiment [3], “inactive”; in experiment [4], “inactive”. For the same compound, the result in experiment [6], in experiment [7], in experiment [8] and in [9] was inactive.

Turning to `O=C(O)C(F)(F)OC(F)(F)C(F)(F)OC(F)(F)F`, the outcome in experiment [5] is “inactive”; in experiment [1], “inactive”; in the experiment with Decorin, DCN (gene 1634), “inactive”; in experiment [2], “inactive”; in [3], “inactive”; in [4] it was “inactive”. The outcome in [6], in experiment [7], in experiment [8] and in [9] was inactive.

For the compound `O=S(=O)(F)C(F)(F)C(F)(F)C(F)(F)C(F)(F)C(F)(F)C(F)(F)C(F)(F)C(F)(F)F`, the outcome was “inactive” in experiment [5]; “inactive” in experiment [1]; “inactive” with Decorin, DCN (gene 1634); “inactive” in experiment [2]; “inactive” in [3]; “inactive” in [4]. Further, the result in [6], in [7], in [8] and in [9] was inactive.

Turning to `CCOP(=S)(S)OCC`, the outcome in experiment [1] is “inactive”; with Decorin, DCN (gene 1634) it was “inactive”; in experiment [2] it was “inactive”; in [3], “inactive”; in experiment [4], “inactive”.

Turning to `CC(C)Nc1ccc(Nc2ccccc2)cc1`, the outcome in [1] was “inactive”; in the experiment with Decorin, DCN (gene 1634), “inactive”; in [3] it was “inactive”. The AC50 in [2] and in experiment [4] was 20 µM (active) each time.

Turning to `O=c1ssc(Cl)c1Cl`, the outcome in experiment [1] was inactive. Further, the AC50 with Decorin, DCN (gene 1634) is 9.67 µM (active); in experiment [2], 5.58 µM (active); in experiment [3], 20 µM (active); in experiment [4], 7.43 µM (active).

For `O=C(O)C(F)(F)OC(F)(F)C(F)(F)OC(F)(F)C(=O)O`, the outcome in experiment [5] was “inactive”; in experiment [1], “inactive”; with Decorin, DCN (gene 1634), “inactive”; in experiment [2], “inactive”; in experiment [3] it was “inactive”; in experiment [4] it was “inactive”. Further, the outcome in experiment [6], in [7], in experiment [8] and in experiment [9] was inactive.

Take `OCC(F)(F)OC(F)(F)C(F)(F)OC(F)(F)C(F)(F)OC(F)(F)F`: the outcome in experiment [5] was “inactive”; in experiment [1] it was “inactive”; with Decorin, DCN (gene 1634) it was “inactive”; in experiment [6], “inactive”; in experiment [7], “inactive”; in [8], “inactive”. Besides, in experiment [9], the outcome was inactive. For the same compound, the AC50 was 21.9 µM (active) and 21.6 µM (active) in experiment [2]; 19.9 µM (active) and 18.3 µM (active) in experiment [3]; 22.3 µM (active) and 27.8 µM (active) in experiment [4]; 25.6 µM (active) in [8].

For the compound `CC(Cl)CN(C)C` (stereo unspecified), the outcome in experiment [1] was “inactive”; in the experiment with Decorin, DCN (gene 1634), “inactive”; in experiment [2], “inactive”; in experiment [3] it was “inactive”; in experiment [4] it was “inactive”.

Take `O=C(O)C(F)(F)C(F)(F)C(=O)O`: the outcome was “inactive” in experiment [5]; “inactive” in [1]; “inactive” in the experiment with Decorin, DCN (gene 1634); “inactive” in experiment [2]; “inactive” in experiment [3]; “inactive” in [4]. For the same compound, the outcome in experiment [6], in experiment [7], in experiment [8] and in [9] was inactive.

As for `CC(O)C(F)(F)C(F)(F)F` (stereo unspecified), the outcome in experiment [5] was “inactive”; in [1], “inactive”; with Decorin, DCN (gene 1634) it was “inactive”; in experiment [2], “inactive”; in experiment [3] it was “inactive”; in experiment [4], “inactive”. Further, the outcome in experiment [6], in experiment [7], in experiment [8] and in experiment [9] was inactive.

As for `CCOP(=S)(OCC)SCn1nnc2ccccc2c1=O`, the outcome in experiment [1] was “inactive”; with Decorin, DCN (gene 1634), “inactive”; in experiment [2], “inactive”; in experiment [3], “inactive”; in experiment [4] it was “inactive”.

In the case of `O=S1(=O)OCC2C(CO1)C1(Cl)C(Cl)=C(Cl)C2(Cl)C1(Cl)Cl` (stereo unspecified), the outcome in experiment [1] is “inactive”; with Decorin, DCN (gene 1634), “inactive”; in [2] it was “inactive”; in experiment [3], “inactive”; in experiment [4] it was “inactive”.
